Measured values: PubChem BioAssay AID1159580 (chemical genetic matrix, 2015)
The campaign covered roughly 5,500 compounds. About 2,000 (36%) were called active. About 18% were inconclusive and are not listed. Rule as the data show it: active = normalized growth mostly below about 0.91 (no sharp cut-off); inconclusive = no clear call, values can overlap the other calls; inactive = mostly above about 0.92. This is one part of the list.

Test: chemical genetic growth profiling, strain panel (AID 1159580);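 also: tested at 20 µM; growth read once vehicle control cultures reached saturation at 30 °C; 1 = growth at the plate median or of vehicle wells; lower values mean less growth of the strain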
Conditions: growth OD

Measured: normalized growth

CCOC(=O)NC1=C(C2CC2)C(=O)C(NC(=O)OCC)=C(C2CC2)C1=O
inactive: S. cerevisiae deletion strains, locus YAL013W, strain DEP1, hits give low values 0.97 | S. cerevisiae deletion strains, locus YBR021W, strain FUR4, hits give low values 0.961 | S. cerevisiae deletion strains, locus YBR229C, strain ROT2, hits give low values 1 | S. cerevisiae deletion strains, locus YCL029C, strain bik1, hits give low values 0.993 | S. cerevisiae deletion strains, locus YDL035C, strain GPR1, hits give low values 1 | S. cerevisiae deletion strains, locus YDL074C, strain BRE1, hits give low values 1.04 | S. cerevisiae deletion strains, locus YDL101C, strain DUN1, hits give low values 1 | S. cerevisiae deletion strains, locus YDL134C, strain PPH21, hits give low values 1 | S. cerevisiae deletion strains, locus YDL185W, strain tfp1, hits give low values 0.98 | S. cerevisiae deletion strains, locus YDL192W, strain arf1, hits give low values 0.991 | S. cerevisiae deletion strains, locus YDR101C, strain arx1, hits give low values 0.993 | S. cerevisiae deletion strains, locus YDR150W, strain NUM1, hits give low values 0.99 | S. cerevisiae deletion strains, locus YDR162C, strain NBP2, hits give low values 1.01 | S. cerevisiae deletion strains, locus YDR318W, strain mcm21, hits give low values 0.99 | S. cerevisiae deletion strains, locus YDR388W, hits give low values 0.995 | S. cerevisiae deletion strains, locus YDR502C, strain sam2, hits give low values 0.996 | S. cerevisiae deletion strains, locus YEL061C, strain CIN8, hits give low values 0.995 | S. cerevisiae deletion strains, locus YER110C, hits give low values 0.98 | S. cerevisiae deletion strains, locus YER155C, strain BEM2, hits give low values 0.994 | S. cerevisiae deletion strains, locus YER167W, strain BCK2, hits give low values 0.98 | S. cerevisiae deletion strains, locus YGL078C, strain dbp3, hits give low values 0.983 | S. cerevisiae deletion strains, locus YGL086W, strain mad1, hits give low values 0.982 | S. cerevisiae deletion strains, locus YGL248W, strain PDE1, hits give low values 1 | S. cerevisiae deletion strains, locus YGR078C, strain PAC10, hits give low values 1.01 | S. cerevisiae deletion strains, locus YGR135W, strain pre9, hits give low values 1 | S. cerevisiae deletion strains, locus YGR229C, strain SMI1, hits give low values 1.04 | S. cerevisiae deletion strains, locus YGR252W, strain gcn5, hits give low values 1.02 | S. cerevisiae deletion strains, locus YHR030C, strain SLT2, hits give low values 0.986 | S. cerevisiae deletion strains, locus YHR079C, strain IRE1 (second series), hits give low values 0.99 | S. cerevisiae deletion strains, locus YHR094C, strain hxt1, hits give low values 0.976 | S. cerevisiae deletion strains, locus YHR129C, strain ARP1, hits give low values 0.999 | S. cerevisiae deletion strains, locus YHR200W, strain rpn10, hits give low values 0.992 | S. cerevisiae deletion strains, locus YIL066C, strain RNR3, hits give low values 1 | S. cerevisiae deletion strains, locus YIL073C, strain SPO22, hits give low values 0.9 | S. cerevisiae deletion strains, locus YIL125W, strain kgd1, hits give low values 0.988 | S. cerevisiae deletion strains, locus YIR030C, strain dcg1, hits give low values 0.995 | S. cerevisiae deletion strains, locus YJL095W, strain BCK1, hits give low values 1.05 | S. cerevisiae deletion strains, locus YJL134W, strain LCB3, hits give low values 0.993 | S. cerevisiae deletion strains, locus YJL168C, strain set2, hits give low values 0.993 | S. cerevisiae deletion strains, locus YJL187C, strain SWE1 (second series), hits give low values 0.988 | S. cerevisiae deletion strains, locus YJR043C, strain POL32, hits give low values 0.997 | S. cerevisiae deletion strains, locus YJR075W, strain HOC1, hits give low values 0.999 | S. cerevisiae deletion strains, locus YKL009W, strain mrt4, hits give low values 0.973 | S. cerevisiae deletion strains, locus YKL068W, hits give low values 0.98 | S. cerevisiae deletion strains, locus YKL085W, strain MDH1 (second series), hits give low values 0.984 | S. cerevisiae deletion strains, locus YKL085W, strain MDH1, hits give low values 0.984 | S. cerevisiae deletion strains, locus YKL190W, strain CNB1, hits give low values 0.994 | S. cerevisiae deletion strains, locus YKR001C, strain vps1, hits give low values 0.989 | S. cerevisiae deletion strains, locus YLR039C, strain RIC1, hits give low values 0.96 | S. cerevisiae deletion strains, locus YLR058C, strain SHM2, hits give low values 0.984 | S. cerevisiae deletion strains, locus YLR102C, strain apc9, hits give low values 0.992 | S. cerevisiae deletion strains, locus YLR262C, strain YPT6, hits give low values 1.01 | S. cerevisiae deletion strains, locus YLR268W, strain sec22, hits give low values 1.01 | S. cerevisiae deletion strains, locus YLR330W, strain CHS5, hits give low values 0.989 | S. cerevisiae deletion strains, locus YLR342W, strain FKS1 (second series), hits give low values 0.976 | S. cerevisiae deletion strains, locus YLR371W, strain rom2, hits give low values 0.976 | S. cerevisiae deletion strains, locus YLR418C, strain cdc73, hits give low values 1.03 | S. cerevisiae deletion strains, locus YML016C, strain PPZ1, hits give low values 0.99 | S. cerevisiae deletion strains, locus YML032C, strain rad52, hits give low values 0.985 | S. cerevisiae deletion strains, locus YML124C, strain tub3, hits give low values 0.988 | S. cerevisiae deletion strains, locus YMR078C, strain ctf18, hits give low values 0.993 | S. cerevisiae deletion strains, locus YMR223W, strain ubp8, hits give low values 0.979 | S. cerevisiae deletion strains, locus YMR263W, strain SAP30, hits give low values 1.01 | S. cerevisiae deletion strains, locus YMR307W, strain GAS1, hits give low values 0.999 | S. cerevisiae deletion strains, locus YNL067W, strain RPL9B, hits give low values 1.03 | S. cerevisiae deletion strains, locus YNL128W, strain TEP1, hits give low values 1.01 | S. cerevisiae deletion strains, locus YNL153C, strain GIM3, hits give low values 1.01 | S. cerevisiae deletion strains, locus YNL233W, strain BNI4, hits give low values 1.01 | S. cerevisiae deletion strains, locus YNL250W, strain rad50, hits give low values 0.981 | S. cerevisiae deletion strains, locus YNL271C, strain bni1, hits give low values 0.984 | S. cerevisiae deletion strains, locus YNL298W, strain CLA4, hits give low values 0.985 | S. cerevisiae deletion strains, locus YNL307C, strain MCK1, hits give low values 0.985 | S. cerevisiae deletion strains, locus YNL322C, strain KRE1, hits give low values 0.998 | S. cerevisiae deletion strains, locus YNR052C, strain pop2, hits give low values 0.98 | S. cerevisiae deletion strains, locus YOL006C, strain TOP1, hits give low values 1.1 | S. cerevisiae deletion strains, locus YOL012C, strain htz1 1.15 | S. cerevisiae deletion strains, locus YOL147C, strain pex11, hits give low values 0.986 | S. cerevisiae deletion strains, locus YOR061W, strain CKA2, hits give low values 1 | S. cerevisiae deletion strains, locus YOR069W, strain VPS5, hits give low values 0.995 | S. cerevisiae deletion strains, locus YOR136W, strain idh2, hits give low values 0.983 | S. cerevisiae deletion strains, locus YOR144C, strain elg1, hits give low values 1 | S. cerevisiae deletion strains, locus YOR184W, strain ser1, hits give low values 0.974 | S. cerevisiae deletion strains, locus YOR316C, strain cot1, hits give low values 0.985 | S. cerevisiae deletion strains, locus YPL055C, strain LGE1, hits give low values 1.04 | S. cerevisiae deletion strains, locus YPL241C, strain CIN2, hits give low values 0.999 | S. cerevisiae deletion strains, locus YPR119W, strain clb2, hits give low values 0.988 | S. cerevisiae deletion strains, locus YPR141C, strain kar3, hits give low values 0.984 | S. cerevisiae deletion strains, locus YPR163C, strain tif3, hits give low values 0.988 | S. cerevisiae deletion strains, locus YPR167C, strain met16, hits give low values 1 | S. cerevisiae deletion strains, strain wtn01, hits give low values 0.995 | S. cerevisiae strains, strain wild type, hits give low values 0.995
